# SSB-PriA inh – blocks PriA binding to SSB C-terminal tail | inhibition, % at 33 µM | AlphaScreen SSBct-PriA binding, biotinylated peptide | 0.6% of 430,000 active; in the data active = inhibition mostly above about 37%, no sharp cut-off; inactive = mostly below about 20%;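 also: plate controls were negative control peptide for no effect and reference peptide for full effect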
# Anthrax LF prot – inhibitors of Bacillus anthracis lethal factor protease; inhibition, % at 10 µM; multiplex microsphere protease cleavage assay, LF; 0.12% of 360,000 active; AID 588501; P15917; also: plate controls were buffer without enzyme for full effect and enzyme alone for no effect
# Bead autofluor – counter-screen for toxin protease inhibitors: compound fluorescence. compound autofluorescence counterscreen, microsphere flow cytometry; active compounds read high. fluorescence intensity (test concentration not listed). 3.1% of 360,000 active. AID 624483; in the data active = fluorescence intensity above about 16000; inconclusive = no clear call, values can overlap the other calls
# MazF activator – MazEF (E. coli) toxin RNase activation | P0AE70 | FAM/BHQ RNA-DNA oligo cleavage fluorescence, 5 h | activation, % at 20 µM | 0.32% of 350,000 active | AID 504720; in the data active = activation above about 50%
# BoNT-F LC inh – blocks Botulinum neurotoxin F light chain protease; AID 588497; Multiplex microsphere protease cleavage assay, flow cytometry; inhibition, % at 10 µM; 0.22% of 360,000 active; in the data active = inhibition above about 35%, passing the limit was not always enough; inconclusive = no clear call, values can overlap the other calls; also: plate controls were buffer without enzyme for full effect and enzyme alone for no effect
# BoNT A protease – inhibitors of Botulinum neurotoxin A light chain protease; multiplex microsphere protease substrate cleavage, flow cytometry; AID 588499; 0.17% of 360,000 active; inhibition, % at 10 µM; also: plate controls were buffer without enzyme for full effect and enzyme alone for no effect
# * marks the source's active call; other numbers are inactive results; ? = inconclusive; / = not tested or not shown. Compounds with a hit are over-represented: about 3.3% of the library has one in this group of screens. Rule as the data show it, unless noted: active = inhibition above about 30%; inconclusive = no clear call, values can overlap the other calls; inactive = below that.
SMILES,SSB-PriA inh,Anthrax LF prot,Bead autofluor,MazF activator,BoNT-F LC inh,BoNT A protease
COc1ccccc1-n1c(CNC(=O)c2ccccc2F)nnc1SCC(=O)c1ccccc1,10.0,/,/,/,/,/
O=C1c2ccccc2C(Nc2ccc(S(=O)(=O)N3CCCCCC3)cc2)N1c1ccccn1 (configuration not stated),3.1,-4.9,6222,93.8*,-19.3,-1.2
Cc1ccc2oc(C(=O)N(Cc3ccc(N(C)C)cc3)CC3CCCO3)c(C)c2c1 (configuration not stated),15.7,0.3,5793,1.6,-3.7,1.5
O=C(c1cccc(C(F)(F)F)c1)N1CCC(c2ccsc2)CC1,-15.0,/,/,/,/,/
COc1cccc(C#Cc2c(C=O)n(C)c3ccccc23)c1,-24.5,37.1*,3517,-21.9,12.7,36.3*
O=C(CCC(=O)OCc1cccc([N+](=O)[O-])c1)Nc1ccccc1Cl,-3.8,-0.8,2567,-1.1,-1.3,-0.4
COc1ccccc1CNC(=O)C(=O)Nc1ccccc1Cl,-34.0,/,/,/,/,/
O=C(Nc1ccccn1)c1cn[nH]n1,-21.0,/,/,/,/,/
COC(=O)CSc1cc([N+](=O)[O-])cc2c1c(C1OCCO1)nn2-c1ccccc1,-8.1,1.7,2588,113.8*,-14.1,8.7
CSCCC(=O)Nc1nc(-c2ccccn2)cs1,-9.2,-4.5,3269,7.8,-4.1,-0.9
COC(=O)c1ccccc1NC(=O)C1CCCCC1C(=O)O (configuration not stated),4.6,-3.4,23211*,-2.9,-2.4,?
CCc1cccc2sc(N(CCCn3ccnc3)C(=O)c3ccco3)nc12,109.9*,/,/,/,/,/
CC(C)c1ccc(-c2nnn(CCC(=O)O)n2)cc1,-8.6,-1.5,16264*,0.6,-0.2,0.2
COc1ccccc1-c1cc(C(=O)NCc2ccccc2)no1,-5.7,-2.4,21016*,1.8,-1.5,-1.1
CCOC(=O)c1c(C)c(C(=O)NCCCOC)c(C)n1C,10.2,-1.6,20527*,2.1,0.3,?
CCCCC(=O)NC(c1ccc(OC)c(OC)c1)c1c(O)ccc2ccccc12 (configuration not stated),5.5,-2.7,7962,9.4,-1.3,0.4
CCOC(=O)C(C)NC(=O)CCc1nnc2ccc(N3CCC(C)CC3)nn12 (configuration not stated),5.5,-0.9,4017,-5.9,37.2*,1.8
Fc1cnc(N2CCc3ccccc32)nc1N1CCc2ccccc21,-10.0,-1.9,16473*,-2.0,-1.5,-0.1
COCC(C)NCc1ccc(C)cc1C (configuration not stated),-2.8,-0.2,18417*,2.5,0.2,3.8
Cc1nc2n(c(=O)c1C)C(CC(=O)Nc1ccccc1-c1cn3cccc(C)c3n1)CS2 (configuration not stated),8.0,/,/,/,/,/
CCC(C)NC(=O)CCc1nnc2ccc(N3CCC(C)CC3)nn12 (configuration not stated),3.7,-11.9,2932,3.5,-9.6,0.6
CC(C)NC(=O)c1ccc2c(=O)n(C3CCCC3)c(=S)[nH]c2c1,-5.9,-4.7,9824,-32.8,2.5,0.0
COc1cc(OC)cc(C(=O)N2CCC(N3CCCCCC3)CC2)c1,3.2,-1.2,19182*,2.7,-6.9,-3.5
CC1CCCCC1NC(=O)c1nnn(Cc2ccccc2)c1-c1ccncc1 (configuration not stated),-12.0,/,/,/,/,/
O=C(O)CCCN1C(=O)/C(=C\c2ccc(-c3nc4ccccc4s3)o2)SC1=S,4.9,27.5,4325,-29.6,6.3,41.1*
SMILES,SSB-PriA inh,Anthrax LF prot,Bead autofluor,MazF activator,BoNT-F LC inh,BoNT A protease
Cc1cc(C)n(-c2ncc3c(n2)N(CCO)CCOC3=O)n1,-2.3,3.5,3742,5.9,35.0*,2.2
CCCCOC(=O)Nc1ccc(N2CCCCC2)cc1,19.2,-21.1,15945,-1.2,-43.5,-6.5
O=C(Nc1ccc(F)cc1F)N1CCCCC1c1cccnc1 (configuration not stated),6.6,0.5,22683*,-0.7,-0.9,?
CCn1c(NCc2ccccn2)nc2c1c(=O)n(C)c(=O)n2C,-5.8,1.2,16824*,0.6,-0.8,-0.8
O=C(Nc1ccc(S(=O)(=O)N2CCN(Cc3ccccc3)CC2)cc1)c1cnccn1,-0.1,-2.9,16875*,0.1,-5.7,-1.9
Cc1nn2c(C)nc3sc4c(c3c2nc1=O)CC(C)(C)OC4,-0.4,0.8,25222*,6.6,-6.3,-5.8
Cc1cc(S(=O)(=O)C(CNC(=O)c2ccc(C(F)(F)F)cc2)c2ccco2)ccc1F (configuration not stated),-12.0,/,/,/,/,/
COc1ccc(CCNC(=O)c2nonc2N)cc1,-19.0,-6.5,6706,9.2,8.8,0.3
COc1cc(C(=O)Nc2ccc3c(=O)c4cccc(F)c4oc3c2)cc(OC)c1OC,6.0,/,/,/,/,/

# Screening data deposited in PubChem BioAssay by several laboratories.
